The record followed here is the supplement of paper PMC6658780.

Structures can show the parent of a compound that is named as a salt. ± gives the standard deviation of the averaged measurements.

The test system of the first experiment is Klebsiella pneumoniae NCTC-13439. In words: percent growth inhibition of drug + antibiotic vs DMSO control; higher = more growth inhibition. The note with it: antibiotic (0.125x MIC): ciprofloxacin; 20 µM.
In the case of `Cc1nc2n(c(=O)c1CCN1CCC(c3noc4cc(F)ccc34)CC1)CCCC2` [Risperidone], the percent growth inhibition is -11.1 ± 3%.
On to `N=C(NCCCCCCNC(=N)NC(=N)Nc1ccc(Cl)cc1)NC(=N)Nc1ccc(Cl)cc1` [Chlorhexidine], for which the percent growth inhibition is 100.15 ± 0.021%.
Same read-out and setting: with `COc1c(N2C[C@@H]3CCCN[C@@H]3C2)c(F)cc2c(=O)c(C(=O)O)cn(C3CC3)c12` [Moxifloxacin] the figure was 99.24 ± 0.54%; with `O=C(OCC(O)CO)c1ccccc1Nc1ccnc2cc(Cl)ccc12` (stereo unspecified) [Glafenine hydrochloride], 5.01 ± 4.3%.
Same read-out and setting: with `NC1CCN(c2nc3c(cc2F)c(=O)c(C(=O)O)cn3-c2ccc(F)cc2F)C1` (stereo unspecified) [Tosufloxacin hydrochloride] the figure was 99.03 ± 0.4%.
Regarding `CC(=O)CCCCn1c(=O)c2c(ncn2C)n(C)c1=O` [Pentoxifylline], the percent growth inhibition was 5.4 ± 5.5%.
Still for that read-out and setting: with `NC1CCN(c2c(F)cc3c(=O)c(C(=O)O)cn(C4CC4)c3c2Cl)C1` (stereo unspecified) [Clinafloxacin] the figure was 93.36 ± 0.75%; with `CCN1CCN(c2cc3c(cc2F)c(=O)c(C(=O)O)cn3C2CC2)CC1` [Enrofloxacin], 73.1 ± 13%.
As for `Cc1c(F)c(N2CCNC(C)C2)cc2c1c(=O)c(C(=O)O)cn2C1CC1` (stereo unspecified) [Grepafloxacin], the percent growth inhibition stood at 51.2 ± 18%.
The same measure, in the same setting: with `NC(=O)N/N=C/c1ccc([N+](=O)[O-])o1` [Nitrofural] the figure was 16.3 ± 2.7%.
On the same count and under the same terms, with `COc1c(N2CCNC(C)C2)c(F)cc2c(=O)c(C(=O)O)cn(C3CC3)c12` (stereo unspecified) [Gatifloxacin] the figure was 96.7 ± 1.2%; with `C#C[C@]1(OC(C)=O)CC[C@H]2[C@@H]3CCC4=CC(=NO)CC[C@@H]4[C@H]3CC[C@@]21CC` (mixture of isomers) [Norgestimate], 4.4 ± 13%.

Still in this experiment, the particulars now being: antibiotic (0.125x MIC): tigecycline; 7 µM.
Take `C[C@H](N)[C@H](O)c1cccc(O)c1` [Metaraminol bitartrate]: the percent growth inhibition was 8.48 ± 9.5%.
Same read-out and setting: with `COc1c(N2C[C@@H]3CCCN[C@@H]3C2)c(F)cc2c(=O)c(C(=O)O)cn(C3CC3)c12` [Moxifloxacin] the figure was 14.4 ± 14%; with `CC(=O)CCCCn1c(=O)c2c(ncn2C)n(C)c1=O` [Pentoxifylline], 1.34 ± 3.2%.
Still for that read-out and setting: with `NC1CCN(c2c(F)cc3c(=O)c(C(=O)O)cn(C4CC4)c3c2Cl)C1` (stereo unspecified) [Clinafloxacin] the figure was 14.4 ± 11%; with `CCN1CCN(c2cc3c(cc2F)c(=O)c(C(=O)O)cn3C2CC2)CC1` [Enrofloxacin], 7.12 ± 1.8%; with `Cc1c(F)c(N2CCNC(C)C2)cc2c1c(=O)c(C(=O)O)cn2C1CC1` (stereo unspecified) [Grepafloxacin], 7.09 ± 6.5%.
The same measure, in the same setting: with `COc1c(N2CCNC(C)C2)c(F)cc2c(=O)c(C(=O)O)cn(C3CC3)c12` (stereo unspecified) [Gatifloxacin] the figure was 17.5 ± 19%.

The same experiment, now with this note: antibiotic (0.125x MIC): tigecycline; 20 µM.
Consider `COc1ccc(OC)c(C(O)CNC(=O)CN)c1` (stereo unspecified) [Midodrine hydrochloride], for which the percent growth inhibition is -2.55 ± 3.2%.
On the same count and under the same terms, with `C[C@H](N)[C@H](O)c1cccc(O)c1` [Metaraminol bitartrate] the figure was -12.7 ± 7%; with `N=C(NCCCCCCNC(=N)NC(=N)Nc1ccc(Cl)cc1)NC(=N)Nc1ccc(Cl)cc1` [Chlorhexidine], 100.14 ± 0.079%; with `COc1c(N2C[C@@H]3CCCN[C@@H]3C2)c(F)cc2c(=O)c(C(=O)O)cn(C3CC3)c12` [Moxifloxacin], 99.69 ± 0.6%.
Still for that read-out and setting: with `CC(=O)CCCCn1c(=O)c2c(ncn2C)n(C)c1=O` [Pentoxifylline] the figure was 4.32 ± 0.75%.
As to `NC1CCN(c2c(F)cc3c(=O)c(C(=O)O)cn(C4CC4)c3c2Cl)C1` (stereo unspecified) [Clinafloxacin], the percent growth inhibition was 96.8 ± 4.4%.
As to `CCN1CCN(c2cc3c(cc2F)c(=O)c(C(=O)O)cn3C2CC2)CC1` [Enrofloxacin], the percent growth inhibition stood at 69.6 ± 9.7%.
